Test [1] in a line: NCI Yeast Anticancer Drug Screen. Data for the rad50 strain (AID 155).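 Further: 0% = growth of vehicle-only cultures of the same strain.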 The conditions noted are these: S. cerevisiae rad50 strain growth inhibition, active compounds read high. Put shortly:
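A DNA repair-deficient yeast mutant serves as the test organism; compound-induced growth inhibition is calculated against vehicle-treated cells.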

Test [2] is described as follows: NCI Yeast Anticancer Drug Screen. Data for the mec2-1 strain (AID 157). The conditions noted are these: S. cerevisiae mec2-1 strain, active compounds read high. Put shortly:
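Readout is yeast growth inhibition, normalised to vehicle-treated controls, in the mec2-1 strain exposed to compound.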

Test [3] is described as follows: NCI Yeast Anticancer Drug Screen. Data for the sgs1 mgt1 strain (AID 161).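 Further: 0% = growth of cultures given vehicle only.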 The conditions noted are these: S. cerevisiae sgs1 mgt1 strain, active compounds read high. Put shortly: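 Percent growth inhibition was derived by comparing compound-exposed mutant yeast with vehicle-exposed cultures. The strain carries alterations in DNA damage repair.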
Test [4] is described as follows: NCI Yeast Anticancer Drug Screen. Data for the cln2 rad14 strain (AID 165).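 Further: 0% = growth equal to vehicle treated cultures.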 The conditions noted are these: S. cerevisiae cln2 rad14 strain, active compounds read high. Put shortly: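 Relative to vehicle controls, growth inhibition of compound-treated cln2 rad14 yeast was recorded.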
Test [5] can be described thus: NCI Yeast Anticancer Drug Screen. Data for the bub3 strain (AID 167). The conditions noted are these: S. cerevisiae bub3 mutant strain, active compounds read high. Put shortly:
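Inhibition values come from growth of compound-treated mutant yeast normalised to vehicle-treated controls.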

Test [6] can be described thus: NCI Yeast Anticancer Drug Screen. Data for the mlh1 rad18 strain (AID 175). The conditions noted are these: S. cerevisiae mlh1 rad18 strain growth inhibition, active compounds read high. Put shortly:
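Test agents were incubated with a yeast strain of defined genotype (DNA damage repair defect). Inhibition of growth was derived by comparison with vehicle-exposed cultures.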

Setting [7] is: at 5.0 µM (retest, dose inferred, filed as 0.5).
The mark [8] stands for this setting: at 50.0 µM (retest, dose inferred, filed as 5.0).

This is part of a sample that, as a whole, favours compounds with a hit. Of some 79,000 tested, about 15% had one in any assay. Values without a mark were called inactive. Calls of active or inactive are those of the source. No stated cut-off is given here; in the data, active means growth inhibition above about 70%; inactive means the rest.

Take `CCOC(=O)/C(C#N)=C/c1coc2cc(C)cc(C)c2c1=O`: the growth inhibition in test [1] (setting [7]) was 6%; in test [1] (setting [8]) it was 100% (active); in test [1] (at 50.0 µM), 70.4% (active); in test [2] (setting [7]) it was 2%; in test [2] (setting [8]) it was 97% (active); in test [2] (at 50.0 µM), 90.4% (active). Besides, the growth inhibition in test [3] (setting [7]) is -3%; in test [3] (setting [8]) it was 98% (active); in test [3] (at 50.0 µM) it was 79.9% (active); in test [4] (setting [7]), -2%; in test [4] (setting [8]), 89% (active); in test [4] (at 50.0 µM), 89.3% (active). Moreover, the growth inhibition in test [5] (setting [7]) was -20%; in test [5] (setting [8]) it was 93% (active); in test [5] (at 50.0 µM) it was 83% (active); in test [6] (setting [7]) it was 15%; in test [6] (setting [8]), 98% (active); in test [6] (at 50.0 µM), 65.8%.

Turning to `O=[N+]([O-])c1cccc(S(=O)(=O)Nc2cccc3ccccc23)c1`, the growth inhibition in test [1] (setting [7]) is 4%; in test [1] (setting [8]), 97% (active); in test [1] (at 50.0 µM), 99% (active); in test [2] (setting [7]), 1%; in test [2] (setting [8]), 98% (active); in test [2] (at 50.0 µM) it was 99.2% (active). In addition, the growth inhibition in test [3] (setting [7]) is 2%; in test [3] (setting [8]) it was 97% (active); in test [3] (at 50.0 µM), 99.2% (active); in test [4] (setting [7]) it was 4%; in test [4] (setting [8]), 98% (active); in test [4] (at 50.0 µM) it was 99.2% (active). Besides, the growth inhibition in test [5] (setting [7]) is 1%; in test [5] (setting [8]), 97% (active); in test [5] (at 50.0 µM), 99.2% (active); in test [6] (setting [7]), -3%; in test [6] (setting [8]) it was 97% (active); in test [6] (at 50.0 µM) it was 98.7% (active).

As to `COc1ccc(C2=C(Cl)C(=O)N(c3ccccc3C)C(=O)C2(Cl)Cl)cc1`, the growth inhibition in test [1] (setting [7]) is 66%; in test [1] (setting [8]), 95% (active); in test [1] (at 50.0 µM), 94.3% (active); in test [2] (setting [7]) it was 17%; in test [2] (setting [8]), 97% (active); in test [2] (at 50.0 µM), 97.8% (active). Also, the growth inhibition in test [3] (setting [7]) is 83% (active); in test [3] (setting [8]), 97% (active); in test [3] (at 50.0 µM) it was 97.9% (active); in test [4] (setting [7]), 24%; in test [4] (setting [8]), 94% (active); in test [4] (at 50.0 µM) it was 85.4% (active). The growth inhibition was 44% in test [5] (setting [7]); 95% (active) in test [5] (setting [8]); 94.1% (active) in test [5] (at 50.0 µM); 70% (active) in test [6] (setting [7]); 93% (active) in test [6] (setting [8]); 97.7% (active) in test [6] (at 50.0 µM).

`O=C(/C=C/c1ccc(O)cc1)c1cc(Cl)ccc1O`: the growth inhibition is 10% in test [1] (setting [7]); 96% (active) in test [1] (setting [8]); 95.7% (active) in test [1] (at 50.0 µM); 6% in test [2] (setting [7]); 97% (active) in test [2] (setting [8]); 95.7% (active) in test [2] (at 50.0 µM). Further, the growth inhibition was 36% in test [3] (setting [7]); 97% (active) in test [3] (setting [8]); 92.4% (active) in test [3] (at 50.0 µM); -4% in test [4] (setting [7]); 97% (active) in test [4] (setting [8]); 94.2% (active) in test [4] (at 50.0 µM). Also, the growth inhibition in test [5] (setting [7]) is 4%; in test [5] (setting [8]) it was 97% (active); in test [5] (at 50.0 µM), 96.5% (active); in test [6] (setting [7]) it was 7%; in test [6] (setting [8]), 96% (active); in test [6] (at 50.0 µM), 93.3% (active).

With `CC(C)c1ccc(C(=O)C2CC2)cc1`, the growth inhibition was -23% in test [1] (setting [7]); 0% in test [1] (setting [8]); 34.6% in test [1] (at 50.0 µM); -10% in test [2] (setting [7]); -27% in test [2] (setting [8]); 42.9% in test [2] (at 50.0 µM). Moreover, the growth inhibition in test [3] (setting [7]) is -12%; in test [3] (setting [8]) it was -14%; in test [3] (at 50.0 µM), 50.6%; in test [4] (setting [7]), 9%; in test [4] (setting [8]), 24%; in test [4] (at 50.0 µM), 40.5%. Moreover, the growth inhibition in test [5] (setting [7]) was -29%; in test [5] (setting [8]) it was -20%; in test [5] (at 50.0 µM), 65.3%; in test [6] (setting [7]), -22%; in test [6] (setting [8]), -18%; in test [6] (at 50.0 µM), 21%.

Regarding `O=c1c2[nH]c3cccc(Cl)c3c2cnn1-c1ccc(F)cc1`, the growth inhibition in test [1] (setting [7]) is 4%; in test [1] (setting [8]), 47%; in test [1] (at 50.0 µM) it was 96.7% (active); in test [2] (setting [7]), 2%; in test [2] (setting [8]), 74% (active); in test [2] (at 50.0 µM), 97.2% (active). The growth inhibition in test [3] (setting [7]) is 9%; in test [3] (setting [8]) it was 35%; in test [3] (at 50.0 µM) it was 96.6% (active); in test [4] (setting [7]), 2%; in test [4] (setting [8]), 85% (active); in test [4] (at 50.0 µM), 94.5% (active). For the same molecule, the growth inhibition was 2% in test [5] (setting [7]); 53% in test [5] (setting [8]); 98% (active) in test [5] (at 50.0 µM); -2% in test [6] (setting [7]); 79% (active) in test [6] (setting [8]); 97% (active) in test [6] (at 50.0 µM).
